Only some compounds are listed: those with a hit (about 3.3% of all), similar ones and a draw of the others.
Mcl1 Bid PPI: Mcl-1/Bid interaction inhibition | TR-FRET Mcl-1/Bid-Dy647 peptide binding, 1536-well | inhibition, % at 21.7 µM | hit rate 0.97% among 220,000;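 active means compounds that cut the binding signal by more than half at the single screening dose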;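 further: His-tagged Mcl-1 with europium anti-His antibody binding Bid BH3 peptide; 0% = Mcl-1 plus peptide wells and 100% = peptide-only wells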
Mcl1 Noxa PPI: Mcl-1/Noxa interaction inhibition; hit rate 1.5% among 220,000; inhibition, % at 21.7 µM; TR-FRET Mcl-1/Noxa peptide binding, 2 h; AID 1022;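 active means compounds that cut the protein-peptide binding signal by more than 50% relative to plate controls in a single-dose test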;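 further: His-tagged Mcl-1 with rhodamine Noxa BH3 peptide and terbium anti-His antibody; 0% = Mcl-1 plus Noxa peptide wells and 100% = peptide-only wells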
Mcl-1 Bim block: disrupts Bim peptide binding to human Mcl-1. hit rate 0.1% among 190,000. inhibition, % at 10 µM. Bead-based flow cytometry, Bim peptide-Mcl-1 binding. AID 1009; in the data active means inhibition above about 40%;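 further: 0% = no compound tracer wells and 100% = peptide blocker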
14-3-3 Bad PPI: disrupts binding of bovine 14-3-3 zeta to phospho-Bad peptide | P63103 | TR-FRET 14-3-3zeta/Dy647-pBad peptide displacement, 1 h | hit rate 0.71% among 220,000 | AID 781 | inhibition, % at 21.7 µM;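 active means inhibition above about 70%, limit read from the data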;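 further: 0% = full 14-3-3 plus peptide FRET controls and 100% = background without 14-3-3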
eIF4E 4G PPI: eIF4E/eIF4G interaction inhibition in translation initiation | P63073+Q04637 | TR-FRET eIF4E-eIF4GI(517-606) binding, 2 h | inhibition, % at 21.7 µM | hit rate 0.37% among 220,000;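 further: 0% = full FRET control wells and 100% = background wells lacking eIF4GI fragment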
NCF1 inh: inhibitors of human p47phox binding; P14598; p47phox/p22phox peptide binding, fluorescence polarization, 2 h; inhibition, % at 24.7 µM; hit rate 0.53% among 220,000; AID 1274;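 further: 0% = p47phox with labelled peptide and 100% = labelled peptide alone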
Starred values were filed as active, the others as inactive; ! = a repeat was not active; [ ] = another dose, or the depositor's remark.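 How the source made its calls, unless noted: active means inhibition above about 30% (limit read from the data); inactive means the rest.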

For CCCC(c1nnnn1Cc1ccco1)N1CCN(C(=O)c2ccco2)CC1 (centres undefined) the results were Mcl1 Bid PPI 1.7, Mcl1 Noxa PPI 17.5, Mcl-1 Bim block -2.0, 14-3-3 Bad PPI 18.4, eIF4E 4G PPI 4.4 and NCF1 inh -11.7.
Screening Cc1ccc(C)c(NC(=O)CCC(=O)OC(C(=O)c2ccccc2)c2ccccc2)c1 (centres undefined) returned Mcl1 Bid PPI 5.3, Mcl1 Noxa PPI -1.8, Mcl-1 Bim block -3.0, 14-3-3 Bad PPI 5.3, eIF4E 4G PPI 0.4 and NCF1 inh -6.7.
Cc1ccc(CNC(=O)CCc2c(C)nc3c(c(C)nn3-c3ccc(C)cc3)c2C)cc1 was read as Mcl1 Bid PPI 19.3, Mcl1 Noxa PPI -1.8, Mcl-1 Bim block 0.0, 14-3-3 Bad PPI -1.5, eIF4E 4G PPI 2.2 and NCF1 inh 0.5.
Screening CN(C)c1ccc(/C=C2/C=C(c3ccc4c(c3)CCCC4)OC2=O)cc1 returned Mcl1 Bid PPI -109.3, Mcl1 Noxa PPI -1.6, 14-3-3 Bad PPI 1.7, eIF4E 4G PPI -5.1 and NCF1 inh 45.2*.
Screening O=C(NCN1C(=O)C2C3C=CC(C3)C2C1=O)Nc1ccccn1 (centres undefined) returned Mcl1 Bid PPI -3.7, Mcl1 Noxa PPI -23.5, Mcl-1 Bim block 1.0, 14-3-3 Bad PPI -4.8, eIF4E 4G PPI 4.5 and NCF1 inh -6.3.
For CCc1nn2cc(C(=O)c3cc(C)ccc3O)cnc2c1-c1ccc(F)cc1 the results were Mcl1 Bid PPI -40.0, Mcl1 Noxa PPI 17.8, Mcl-1 Bim block 42.0*, 14-3-3 Bad PPI -1.2, eIF4E 4G PPI 4.6 and NCF1 inh -0.6.
Screening COc1ccc(CCNC(=O)CN(c2cccc([N+](=O)[O-])c2)S(C)(=O)=O)cc1 returned Mcl1 Bid PPI -6.8, Mcl1 Noxa PPI 2.2, Mcl-1 Bim block 2.0, 14-3-3 Bad PPI 0.3, eIF4E 4G PPI 4.2 and NCF1 inh -5.2.
`COCCCN(C(=O)Nc1cccc(Cl)c1)C(C)c1ccccn1` (centres undefined) gave Mcl1 Bid PPI -8.0, Mcl1 Noxa PPI 9.6, Mcl-1 Bim block -3.0, 14-3-3 Bad PPI 72.5*, eIF4E 4G PPI 2.2 and NCF1 inh 11.1.
CSc1ccccc1NC(=O)CN1CCCCC1 was read as Mcl1 Bid PPI -18.2, Mcl1 Noxa PPI -2.1, Mcl-1 Bim block 0.0, 14-3-3 Bad PPI -9.9, eIF4E 4G PPI 1.8 and NCF1 inh -2.7.
For Cc1nc2ccccc2n1CC(=O)NC1CCCCCC1 the results were Mcl1 Bid PPI -3.7, Mcl1 Noxa PPI 5.9, 14-3-3 Bad PPI -1.7, eIF4E 4G PPI -4.6 and NCF1 inh -11.2.
For COCc1cc(CN2CCCC(CNC(=O)c3ccc(F)cc3)C2)ccc1OC (centres undefined) the results were Mcl1 Bid PPI -29.0, Mcl1 Noxa PPI -2.5, Mcl-1 Bim block 40.0*, 14-3-3 Bad PPI -7.5, eIF4E 4G PPI 1.0 and NCF1 inh -9.2.
`COc1ccc(C(=O)N2CC3(C)CC2CC(C)(C)C3)cc1` (centres undefined) gave Mcl1 Bid PPI -1.7, Mcl1 Noxa PPI 5.0, Mcl-1 Bim block -3.0, 14-3-3 Bad PPI 8.6, eIF4E 4G PPI -4.8 and NCF1 inh 56.2*.
`Brc1cccc(CN2CCCCCCC2)c1` gave Mcl1 Bid PPI 5.5, Mcl1 Noxa PPI 16.0, Mcl-1 Bim block 3.0, 14-3-3 Bad PPI 58.4, eIF4E 4G PPI -10.4 and NCF1 inh -5.1.
For CN(Cc1cc(=O)[nH]c2ccccc12)C(=O)c1ccccc1 the results were Mcl1 Bid PPI -22.5, Mcl1 Noxa PPI -10.7, Mcl-1 Bim block -2.0, 14-3-3 Bad PPI 3.7, eIF4E 4G PPI 10.8 and NCF1 inh -25.4.
Screening COc1cc(S(=O)(=O)N(Cc2cccnc2)Cc2cccc(OC)c2OC)ccc1-n1cnnn1 returned Mcl1 Bid PPI -5.5, Mcl1 Noxa PPI 9.3, 14-3-3 Bad PPI 3.2, eIF4E 4G PPI -3.6 and NCF1 inh -0.5.
`O=C(N/N=C/c1ccc(Cl)c([N+](=O)[O-])c1)c1cc(-c2ccc3c4c(cccc24)CC3)n[nH]1` gave Mcl1 Bid PPI 22.8, Mcl1 Noxa PPI 64.2*, 14-3-3 Bad PPI 22.9, eIF4E 4G PPI 4.1 and NCF1 inh 3.6.
`Cc1ccc(S(=O)(=O)n2c([N+](=O)[O-])cnc2C)c(C)c1C` gave Mcl1 Bid PPI -5.8, Mcl1 Noxa PPI 32.4, Mcl-1 Bim block 0.0, 14-3-3 Bad PPI 32.5, eIF4E 4G PPI 3.4 and NCF1 inh -8.0.
For N#Cc1ccc(-c2cccs2)nc1SCc1cccnc1 the results were Mcl1 Bid PPI -2.3, Mcl1 Noxa PPI 0.0, 14-3-3 Bad PPI -5.1, eIF4E 4G PPI -6.1 and NCF1 inh -14.3.
For CSc1nccc(Nc2ccccc2)c1C#N the results were Mcl1 Bid PPI -5.7, Mcl1 Noxa PPI 10.2, Mcl-1 Bim block 0.0, 14-3-3 Bad PPI 2.6, eIF4E 4G PPI 25.1 and NCF1 inh -1.6.
Screening COC(=O)C1=C(C(=O)OC)C(c2cc(Br)ccc2O)c2sc(=O)[nH]c2S1 (centres undefined) returned Mcl1 Bid PPI 7.1, Mcl1 Noxa PPI 87.0*, Mcl-1 Bim block -1.0, 14-3-3 Bad PPI -11.1, eIF4E 4G PPI 3.0 and NCF1 inh -19.1.
Screening CC1CN(Cc2ccccc2)c2nc3c(c(=O)[nH]c(=O)n3C)n2C1 (centres undefined) returned Mcl1 Bid PPI -35.3, Mcl1 Noxa PPI -13.6, 14-3-3 Bad PPI 2.4, eIF4E 4G PPI 83.3* and NCF1 inh -19.6.
`COc1cccc(C(=O)NC2CC3CCCC(C2)N3CC(=O)Nc2ccccc2)c1` (centres undefined) gave Mcl1 Bid PPI 53.8*, Mcl1 Noxa PPI 66.1*, Mcl-1 Bim block 1.0, 14-3-3 Bad PPI 83.3*[fluorescence artefact?], eIF4E 4G PPI 10.7 and NCF1 inh 58.2*.
O=C(COC(=O)c1c(F)cccc1F)Nc1ccc2[nH]c(=O)[nH]c2c1 was read as Mcl1 Bid PPI -33.1, Mcl1 Noxa PPI 72.2*, Mcl-1 Bim block 4.0, 14-3-3 Bad PPI -1.1, eIF4E 4G PPI 7.1 and NCF1 inh -9.1.
Screening Cc1cc(C)nc(N/N=C2/CCCC/C2=C\c2ccccc2)n1 returned Mcl1 Bid PPI -16.3, Mcl1 Noxa PPI -14.4, Mcl-1 Bim block -2.0, 14-3-3 Bad PPI -10.2, eIF4E 4G PPI -0.1 and NCF1 inh -6.4.
For Cc1ccnc(NS(=O)(=O)c2ccc3c(c2)CCO3)c1 the results were Mcl1 Bid PPI -31.1, Mcl1 Noxa PPI 14.1, 14-3-3 Bad PPI 5.2, eIF4E 4G PPI 88.2* and NCF1 inh -9.8.
`CCc1ccc(-c2csc(NC(=O)Oc3ccccc3)n2)cc1` gave Mcl1 Bid PPI -15.7, Mcl1 Noxa PPI 13.4, Mcl-1 Bim block -14.0, 14-3-3 Bad PPI 1.2, eIF4E 4G PPI 0.3 and NCF1 inh 30.3*.
`Cc1ccc(Oc2ccc(-c3nc(N)nc(N)n3)cc2)cc1C` gave Mcl1 Bid PPI -16.8, Mcl1 Noxa PPI 1.6, Mcl-1 Bim block -4.0, 14-3-3 Bad PPI 10.6, eIF4E 4G PPI 7.2 and NCF1 inh -12.8.
Cc1ccc(-c2noc(-c3ccccc3C(=O)N3CCN(C)CC3)n2)cc1 was read as Mcl1 Bid PPI 70.6*, Mcl1 Noxa PPI 6.3, Mcl-1 Bim block -3.0, 14-3-3 Bad PPI -4.9, eIF4E 4G PPI 0.7 and NCF1 inh -1.9.

Source: PubChem (several laboratories)
